Experimental data: ChEMBL document CHEMBL1201862, “PubChem BioAssay data set” (2004)
Screen size: about 58,000 sequences; about 4,000 (6.9%) were called active. The calls are words filed in the database; no cut-off is given here. Only a sample is shown. Entries with a potency or affinity are not part of this list.

These substances were tested on HCT-15.

Substance | GI50 [µM]
cis-Bis[[(trimethylsilyl)methyl]amino]tetrachloroplatinum(IV), CHEMBL2146191 | 3.42
[Bis(aminomethyl)tetramethylenesilane]dichloropaltinum(II), CHEMBL2146205 | 20.5
[Bis(aminomethyl)dimethylsilane]tetrachloroplatinum(IV), CHEMBL2146190 | 8.45
CISPLATIN, CHEMBL11359 | 7.21
[Bis(aminomethyl)dimethylsilane]dichloroplatinum (II), CHEMBL2146201 | 27.5
[Bis(aminomethyl)tetramethylenesilane]tetrachloropaltinum(IV), CHEMBL2146189 | 3.62
mu-(1,7-nanodiamine-N,N')bis-(cis-aminedichloroplatimum (II)), CHEMBL2146215 | 37.1
[Bis(aminomethyl)pentamethylenesilane]dichloropaltinum(II), CHEMBL2146202 | 5.21
[Bis(aminomethyl)diethylsilane]tetrachloroplatinum(IV), CHEMBL2146203 | 2.45
[Bis(aminomethyl)pentamethylenesilane]tetrachloropaltinum(IV), CHEMBL2146204 | 0.953
[Bis(aminomethyl)ethylmethylsilane]tetrachloroplatinum(IV), CHEMBL2146192 | 3.5
